Assay results taken from PubChem BioAssay (NCI).
Compounds without any hit were thinned out: in the full panel of roughly 83,000, 20% have a hit.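 Cell lines were cultured in 96-well plates, exposed to a single compound concentration, and assessed for percent growth 48 hours later.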 A number with no mark means an inactive call. Calls of active or inactive are those of the source.

These compounds were tested on KM12 colon (assay: NCI-60 one-dose screen, 48 h (100 = growth as untreated, 0 = no growth, -100 = all killed)). Conditions: 10 µM unless noted.
Procedure: Growth inhibition of the KM12 human tumor cell line is measured as a screen for anti-cancer activity. Cells are grown in 96 well plates and exposed to the test compound for 48 hours. Compounds are tested at a single concentration, which is 10^-5 M for most compounds. The reported endpoint is percent growth (GI% or GIPRCNT), where numbers from 0 - 100% represent growth inhibition, and numbers from -100% - 0 represent cell death. For example, a value of 40 represents 60% growth inhibition. A value of 0 means no net growth occurred over the course of the experiment. A value of -40 indicates 40% of cells at the beginning of the experiment died by the end of the experiment. A value of -100 means all cells are dead at the end of the experiment.
NCI-60 Human Tumor Cell Lines Screen was performed using the standard one-dose NCI protocol, which is described in more detail at https://dtp.cancer.gov/discovery_development/nci-60/default.htm.
Compounds with GIPRCNT values below 10 were considered active. Activity score was based on GIPRCNT using the following formula: […]
Score is 0 for GIPRCNT values of 100 or above, 50 for GIPRCNT values of 0, and 100 for GIPRCNT values of -100.
Cc1ccc(C2CC(c3cccc(Nc4ccncc4)c3)=NN2c2cc(Cl)cc(Cl)c2)cc1 (stereo not given) was tested, and the growth was -67.5% (active).
Cc1ccc(-c2c(Br)c(OC(=O)CO[C@@H]3C[C@H](C)CC[C@H]3C(C)C)c(-c3ccc(C)cc3C)c(Br)c2OC(=O)CO[C@H]2C[C@@H](C)CC[C@@H]2C(C)C)c(C)c1 showed a growth of 107%.
With Cn1c(COC(=O)NCCN2CCOCC2)nc2c(N3CCOCC3)nc(-c3ccccc3)nc21 the growth was -5.33% (active).
CNC(=O)Nc1ccc(-c2nc(N3CCOCC3)nc3c2cnn3C2CCOCC2)cc1 gave a growth of 12.8%.
Compound Brc1ccc(C2CC(c3cccc(Nc4ccncc4)c3)=NN2c2ccccc2)cc1 (stereo not given) has a growth of 46.9%.
Nc1nc(SN=Nc2ccc(S(N)(=O)=O)cc2)c2[nH]cnc2n1 was tested, and the growth was 5.31% (active).
With COc1cc(NCC(O)CN(CC(C)C)C2CCCC2)c2ncccc2c1 (stereo not given) the growth was 87%.
Compound COc1ccc(-c2nc(N/N=C/c3ccco3)nc(N3CCOCC3)c2C#N)cc1 has a growth of 86.7%.
Work on O=C(N/N=C/c1ccc(F)cc1)c1ccccc1Nc1cccc(C(F)(F)F)c1 yielded a growth of 91.4%.
For CN1CCN(c2ccc3nc(-c4cc(C(C)(C)C)c(O)c(C(C)(C)C)c4)[nH]c3c2)CC1, the growth was 16.9%.
For COc1ccc(C(O)c2cc3c(N)c(C(=O)Nc4ccccc4)sc3nc2C)cc1 (stereo not given), the growth was 3.05% (active).
With Cc1c2c(cc[n+]1Cc1ccccc1)c1ccc(OCC3CCCCC3)cc1n2CC1CCCCC1 the growth was -99.9% (active).
Compound Nc1c(C(=O)Nc2cccc3ccncc23)sc2nc3c(cc12)C(=O)CCC3 has a growth of 30.8%.
For CC(=O)c1c(C)[nH]c(-c2nc3ccc(N4CCN(C)CC4)cc3[nH]2)c1-c1ccccc1, the growth was 39.7%.
With COc1ccc(C(=O)c2cc3c(N)c(C(=O)Nc4cccc(Cl)c4C)sc3nc2C)cc1 the growth was 10.6%.
Cc1nccc2c3ccc(OCc4cn(-c5ccc(Cl)cc5)nn4)cc3n(CCCc3ccccc3)c12 gave a growth of 35.2%.
COc1cc(NCCCN(CC(C)C)C2CCCC2)c2ncccc2c1 was tested, and the growth was 93%.
Compound O=C1Nc2c(ccc(Cl)c2Cl)/C1=C/c1ccc(O)cc1 has a growth of 85.9%.
In the case of CCN1C(=O)N(CC)C2C1NN=c1s/c(=C3\C(=O)Nc4ccccc43)c(=O)n12 (stereo not given), the growth is reported as 15.1%.
CSc1nnc2c(=O)n(C)c(=O)n(C)c2n1 was tested, and the growth was 93.6%.
Work on NC(=O)c1ccc[n+](CC(=O)N2CCN(c3cc4c(cc3F)c(=O)c(C(=O)O)cn4C3CC3)CC2)c1 yielded a growth of 90.1%.
With Clc1nc(Cl)c2ncn(CC3(Cn4cnc5c(Cl)nc(Cl)nc54)COC3)c2n1 the growth was -73.4% (active).
With CCCCCCN(C)Cc1ccc(OCCOc2ccc(CN(C)CCCCCC)cc2)cc1 the growth was -19.3% (active).
In the case of C#Cc1cccc(NC(=O)Nc2cccc(N=C=S)c2)c1, the growth is reported as 106% [8.25 µM].
COC(=O)C(c1ccccc1)C(CC(=O)c1ccccc1)c1ccccc1 (stereo not given) was tested, and the growth was 91.5%.
CS(=O)(=O)OCCN(CCOS(C)(=O)=O)c1ccc(/C=N/Nc2ccc([N+](=O)[O-])cc2[N+](=O)[O-])cc1 showed a growth of 99.6%.
In the case of C=C1C(=O)O[C@H]2[C@H]1CC/C(COC(=O)CCCc1c[nH]c3ccccc13)=C\CC[C@@]1(C)O[C@@H]21, the growth is reported as 85.7%.
O=CNc1cc(Cl)cc(Cl)c1 gave a growth of 101%.
Compound COc1nccnn1 has a growth of 95.7%.
COc1ccc(C2CC(c3cccc(Nc4ccncc4)c3)=NN2c2ccccc2)cc1 (stereo not given) was tested, and the growth was -18.1% (active).
For CN(C)C(=O)OCc1nc2c(N3CCOCC3)nc(-c3ccccc3)nc2n1C, the growth was -65.6% (active).
COc1ccc(Cc2nc3cc(OC)c(OC)cc3c(=O)[nH]2)cc1 gave a growth of 18.9%.
N#Cc1cc(-c2nc3ccccc3s2)c(=O)n(NS(=O)(=O)c2ccc(Cl)cc2)c1N showed a growth of 102%.
In the case of COc1ccc(C(=O)/C=C/c2c(OC)cc(OC)cc2OC)c(OC)c1, the growth is reported as 15.6%.
With O=C(Nc1cccc(Cl)c1)c1cc(Cl)ccc1O the growth was 5.13% (active).
COc1cc(COC(=O)CCCCC[P+](c2ccccc2)(c2ccccc2)c2ccccc2)c(OC)c2c1OCO2 was tested, and the growth was 36.1%.
COc1ccc(Nc2nc(N)nc3c2CCc2occc2-3)cc1 showed a growth of 95.9%.
In the case of COc1cc(-c2nc3sccn3c2-c2ccnc(NCCNS(=O)(=O)c3ccc(F)cc3)n2)ccc1F, the growth is reported as 9.07% (active).
Compound COc1ccc(-c2nc(SCC(C)C)nc(N/N=C(/C)c3ccc(OC)c(OC)c3)c2C#N)cc1 has a growth of 74%.
CC(C)(C)CC(C)(C)Nc1c(-c2ccc(C(F)(F)F)cc2)nc2cnccn12 showed a growth of 83.8%.
